Data reported in PubChem BioAssay AID1907 (The Scripps Research Institute Molecular Screening Center, 2009).
The campaign covered roughly 1,900 compounds. About 1,200 (63%) were called active. No stated cut-off is given here; in the data, active means inhibition above about 22%; inactive means the rest. The set was probably picked from earlier hits. Only a sample is shown.

Test: cytotoxic compounds in IEC-6 epithelial cells, confirmation, cytotoxicity control, cell-based, luminescence (AID 1907);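 further: 0% = vehicle and 100% = reference cytotoxic drug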
Conditions: IEC-6 rat intestinal epithelial viability, at 5 µM, hits give high values

SMILES | inhibition
COc1cc(-n2c(=S)[nH]c3ccc(C)cc3c2=O)c(Cl)cc1Cl | -14.8% (inactive)
CC1=CC(=Cc2sc3ccccc3[n+]2C)C=C(C)O1 | 32.9% (active)
Cc1cc2ccccn2c1C(C[N+](=O)[O-])c1c(F)cccc1Cl (stereo not drawn) | 10.8% (inactive)
